Measured values as given in PubChem BioAssay AID1159580 (chemical genetic matrix, 2015).
Screen size: about 5,500 compounds; about 2,000 (36%) were called active. Roughly 18% stayed inconclusive and do not appear here. Cut-off read from the data, not from the text of the source: active = normalized growth mostly below about 0.91 (no sharp cut-off); inconclusive = no clear call, values can overlap the other calls; inactive = mostly above about 0.92. The list shows a part of the results.

Assay: chemical genetic growth profiling, strain panel (AID 1159580);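 note: tested at 20 µM; growth read once vehicle control cultures reached saturation at 30 °C; 1 = growth at the plate median or of vehicle wells; lower values mean less growth of the strain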
Settings: growth OD

Measured: normalized growth

CCC1OC(=O)[C@H](C)C(=O)[C@H](C)[C@@H](OC2O[C@H](C)C[C@H](N(C)C)[C@H]2O)[C@](C)(OC)C2(CCCn3cnc(-c4cccnc4)c3)C[C@@H](C)C(=O)[C@H](C)[C@H]3N(C2)C(=O)O[C@]13C (some centres undefined)
inactive: S. cerevisiae deletion strains, locus YJR043C, strain POL32, hits give low values 0.994 | S. cerevisiae deletion strains, locus YJR075W, strain HOC1, hits give low values 0.99 | S. cerevisiae deletion strains, locus YKL009W, strain mrt4, hits give low values 1.01 | S. cerevisiae deletion strains, locus YKL068W, hits give low values 1.01 | S. cerevisiae deletion strains, locus YKL085W, strain MDH1 (second series), hits give low values 0.998 | S. cerevisiae deletion strains, locus YKL085W, strain MDH1, hits give low values 0.998 | S. cerevisiae deletion strains, locus YKL160W, strain elf1, hits give low values 0.994 | S. cerevisiae deletion strains, locus YKL190W, strain CNB1, hits give low values 1 | S. cerevisiae deletion strains, locus YKR001C, strain vps1, hits give low values 0.997 | S. cerevisiae deletion strains, locus YKR026C, strain gcn3, hits give low values 0.989 | S. cerevisiae deletion strains, locus YKR091W, strain srl3, hits give low values 0.985 | S. cerevisiae deletion strains, locus YLL001W, strain dnm1, hits give low values 0.984 | S. cerevisiae deletion strains, locus YLL026W, hits give low values 0.988 | S. cerevisiae deletion strains, locus YLL041C, strain sdh2, hits give low values 0.977 | S. cerevisiae deletion strains, locus YLR027C, strain aat2, hits give low values 0.99 | S. cerevisiae deletion strains, locus YLR039C, strain RIC1, hits give low values 1.02 | S. cerevisiae deletion strains, locus YLR058C, strain SHM2, hits give low values 1 | S. cerevisiae deletion strains, locus YLR102C, strain apc9, hits give low values 0.997 | S. cerevisiae deletion strains, locus YLR221C, strain rsa3, hits give low values 0.973 | S. cerevisiae deletion strains, locus YLR258W, strain gsy2, hits give low values 0.983 | S. cerevisiae deletion strains, locus YLR262C, strain YPT6 (second series), hits give low values 0.978 | S. cerevisiae deletion strains, locus YLR262C, strain YPT6, hits give low values 1.04 | S. cerevisiae deletion strains, locus YLR268W, strain sec22, hits give low values 0.98 | S. cerevisiae deletion strains, locus YLR320W, strain mms22, hits give low values 0.975 | S. cerevisiae deletion strains, locus YLR330W, strain CHS5, hits give low values 1 | S. cerevisiae deletion strains, locus YLR342W, strain FKS1 (second series), hits give low values 0.999 | S. cerevisiae deletion strains, locus YLR342W, strain FKS1, hits give low values 1.01 | S. cerevisiae deletion strains, locus YLR357W, strain rsc2, hits give low values 0.935 | S. cerevisiae deletion strains, locus YLR370C, strain arc18, hits give low values 0.985 | S. cerevisiae deletion strains, locus YLR371W, strain rom2, hits give low values 1.01 | S. cerevisiae deletion strains, locus YLR384C, strain iki3, hits give low values 0.995 | S. cerevisiae deletion strains, locus YLR418C, strain cdc73, hits give low values 0.979 | S. cerevisiae deletion strains, locus YML016C, strain PPZ1, hits give low values 1.01 | S. cerevisiae deletion strains, locus YML032C, strain rad52, hits give low values 1.01 | S. cerevisiae deletion strains, locus YML120C, strain ndi1, hits give low values 0.966 | S. cerevisiae deletion strains, locus YML124C, strain tub3, hits give low values 1.01 | S. cerevisiae deletion strains, locus YMR058W, strain fet3, hits give low values 0.974 | S. cerevisiae deletion strains, locus YMR078C, strain ctf18, hits give low values 1.01 | S. cerevisiae deletion strains, locus YMR125W, strain sto1, hits give low values 1.01 | S. cerevisiae deletion strains, locus YMR129W, hits give low values 0.974 | S. cerevisiae deletion strains, locus YMR205C, strain PFK2, hits give low values 0.996 | S. cerevisiae deletion strains, locus YMR223W, strain ubp8, hits give low values 1 | S. cerevisiae deletion strains, locus YMR231W, strain pep5, hits give low values 0.98 | S. cerevisiae deletion strains, locus YMR263W, strain SAP30, hits give low values 1 | S. cerevisiae deletion strains, locus YMR307W, strain GAS1, hits give low values 0.93 | S. cerevisiae deletion strains, locus YNL067W, strain RPL9B, hits give low values 1.01 | S. cerevisiae deletion strains, locus YNL071W, strain lat1, hits give low values 0.99 | S. cerevisiae deletion strains, locus YNL128W, strain TEP1, hits give low values 1.01 | S. cerevisiae deletion strains, locus YNL153C, strain GIM3, hits give low values 1.01 | S. cerevisiae deletion strains, locus YNL209W, strain ssb2, hits give low values 0.986 | S. cerevisiae deletion strains, locus YNL233W, strain BNI4, hits give low values 1.01 | S. cerevisiae deletion strains, locus YNL248C, strain rpa49, hits give low values 0.946 | S. cerevisiae deletion strains, locus YNL250W, strain rad50, hits give low values 0.992 | S. cerevisiae deletion strains, locus YNL271C, strain bni1, hits give low values 0.997 | S. cerevisiae deletion strains, locus YNL298W, strain CLA4, hits give low values 0.995 | S. cerevisiae deletion strains, locus YNL307C, strain MCK1, hits give low values 1.01 | S. cerevisiae deletion strains, locus YNL322C, strain KRE1 (second series), hits give low values 0.968 | S. cerevisiae deletion strains, locus YNL322C, strain KRE1, hits give low values 1 | S. cerevisiae deletion strains, locus YNR049C, strain mso1, hits give low values 0.958 | S. cerevisiae deletion strains, locus YNR052C, strain pop2, hits give low values 1.01 | S. cerevisiae deletion strains, locus YOL006C, strain TOP1, hits give low values 1 | S. cerevisiae deletion strains, locus YOL012C, strain htz1 1.16 | S. cerevisiae deletion strains, locus YOL147C, strain pex11, hits give low values 1 | S. cerevisiae deletion strains, locus YOR001W, strain rrp6, hits give low values 1 | S. cerevisiae deletion strains, locus YOR061W, strain CKA2, hits give low values 1.01 | S. cerevisiae deletion strains, locus YOR069W, strain VPS5, hits give low values 1.01 | S. cerevisiae deletion strains, locus YOR070C, strain gyp1, hits give low values 0.984 | S. cerevisiae deletion strains, locus YOR080W, strain dia2, hits give low values 0.968 | S. cerevisiae deletion strains, locus YOR083W, strain WHI5, hits give low values 1.01 | S. cerevisiae deletion strains, locus YOR106W, strain vam3, hits give low values 0.994 | S. cerevisiae deletion strains, locus YOR136W, strain idh2, hits give low values 1.01 | S. cerevisiae deletion strains, locus YOR144C, strain elg1, hits give low values 1 | S. cerevisiae deletion strains, locus YOR184W, strain ser1, hits give low values 0.996 | S. cerevisiae deletion strains, locus YOR265W, strain rbl2, hits give low values 0.996 | S. cerevisiae deletion strains, locus YOR270C, strain vph1, hits give low values 0.963 | S. cerevisiae deletion strains, locus YOR290C, strain snf2, hits give low values 0.963 | S. cerevisiae deletion strains, locus YOR316C, strain cot1, hits give low values 0.998 | S. cerevisiae deletion strains, locus YPL051W, strain arl3, hits give low values 1 | S. cerevisiae deletion strains, locus YPL055C, strain LGE1, hits give low values 1.02 | S. cerevisiae deletion strains, locus YPL078C, strain atp4, hits give low values 0.984 | S. cerevisiae deletion strains, locus YPL106C, strain sse1, hits give low values 0.943 | S. cerevisiae deletion strains, locus YPL240C, strain hsp82, hits give low values 0.986 | S. cerevisiae deletion strains, locus YPL241C, strain CIN2, hits give low values 1 | S. cerevisiae deletion strains, locus YPR119W, strain clb2, hits give low values 1 | S. cerevisiae deletion strains, locus YPR141C, strain kar3, hits give low values 1 | S. cerevisiae deletion strains, locus YPR163C, strain tif3, hits give low values 1.01 | S. cerevisiae deletion strains, locus YPR167C, strain met16, hits give low values 1 | S. cerevisiae deletion strains, strain wtn01, hits give low values 0.977 | S. cerevisiae strains, strain wild type, hits give low values 0.999
